Screens deposited in PubChem by National Center for Advancing Translational Sciences (NCATS).
Sampled rows, rich in hits. Any-hit rate of the full collection: about 4.7%.
D1 antagonist: human D1 dopamine receptor antagonism; 360,000 tested, 3.2% active; activity change, negative = inhibition, % at 10 µM; HEK293 TREx D1 cells, calcium flux, dopamine EC80; hits give low values; AID 504652; P21728; in the data active means activity change below about -30%; further: on the % scale 0 is the no-effect control and ±100 the full control effect
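Antagonism measured as reduced calcium response to an EC80 dopamine addition following 180 s compound pre-read; cells were inducible HEK293 Trex D1 plated overnight at 30 C, read kinetically at 1 cycle/sec.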
D1 potentiator: potentiators of human D1 dopamine receptor | P21728 | HEK293 TREx D1 cells, calcium flux, dopamine EC20 potentiation | potentiation, % at 10 µM | 360,000 tested, 0.036% active; in the data active means potentiation above about 30%; further: 0% is about no effect
D1 ag: activates the human D1 dopamine receptor | P21728 | HEK293 T-REx D1 cells, calcium flux, agonist mode | activation, % at 2 µM | 360,000 tested, 1% active | AID 504660; further: 0% is about no effect
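Inducible HEK293 T-REx D1 cells, force-coupled to calcium signalling, were plated at 4000 cells/well with tetracycline and held overnight at 30 C. After no-wash calcium dye loading, compound-evoked calcium rise over 180 s flagged agonists.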
TRHR agonist: TRH receptor (human) agonism. P34981. TRHR cells, calcium flux fluo-8, FDSS agonist mode. activation, % at 2 µM. 360,000 tested, 0.18% active. AID 493084; further: 0% is about no effect
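Read-out: compound-evoked intracellular calcium rise in TRHR cells, fluo-8 dye, kinetic FDSS fluorescence at 1 s/cycle following a 10-cycle baseline. Cells cultured overnight before dye loading (30 min–1.5 h, RT).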
TRHR PAM: allosteric enhancers of human TRH receptor; P34981; 360,000 tested, 0.66% active; AID 493056; TRHR cells, fluo-8 calcium fluorescence, EC20 TRH enhancement; enhancement, % at 2 µM; in the data active means enhancement above about 30%; further: 0% is about no effect
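Enhancer read-out: after compound pinning and an initial kinetic agonist-mode read, an EC20 of TRH (10 nM final) was injected and fluo-8 calcium signal (Ex 480/Em 530) followed at 1 s/cycle for 100 cycles in TRHR-expressing cells.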
Numbers without * were called inactive. Unless noted, no stated cut-off is given here; in the data, active means activation above about 30%; inactive means the rest.

SMILES	D1 antagonist	D1 potentiator	D1 ag	TRHR agonist	TRHR PAM
CCc1sc(/C=C(/C#N)C(N)=S)cc1[N+](=O)[O-]	-2	2	6	3	-9
O=C(N/N=C/c1ccco1)c1cc(-c2ccc3ccccc3c2)n[nH]1	0	43*	0	0	-1
COc1cccc(-c2ccc(-c3noc(-c4ccccc4Br)n3)c(OC)n2)c1	2	-1	6	-1	-2
CC(C)CCOc1ccc(Cn2c(=O)oc3ccccc32)cc1	17	3	6	1	-1
Cc1cc(N2CCN(S(=O)(=O)c3ccc4c(c3)OCCO4)CC2)n2ncnc2n1	-46*	-4	10	0	-3
Oc1ccc(/C=N/N(c2ccccc2)c2ccccc2)cc1O	-38*	1	2	1	-9
CCCCCCC1CCC(C(=O)Nn2c(C)nc3ccccc3c2=O)CC1 (stereo not given)	8	-2	2	2	-2
CCOC(=O)c1ccc(-n2c(-c3ccc(C)cc3)c(C)n3c4c(=O)n(C)c(=O)n(C)c4nc23)cc1	-6	0	0	1	0
O=C(COC(=O)[C@H](Cc1ccccc1)NC(=O)c1cccs1)NC1CCCCC1	-43*	-7	13	-1	2
